Measured values: publication PMC12136788
Whole data set: some 5,800 sequences, median “enrichment r” near 0.68, cut for the highest 2% near 11. This is one part of a sample in which the highest values are shown more often than they occur.

T1: UNK ZnF1-6 (called full-length) (human, UniProt Q9C0B0 30-357)
T1 sequence: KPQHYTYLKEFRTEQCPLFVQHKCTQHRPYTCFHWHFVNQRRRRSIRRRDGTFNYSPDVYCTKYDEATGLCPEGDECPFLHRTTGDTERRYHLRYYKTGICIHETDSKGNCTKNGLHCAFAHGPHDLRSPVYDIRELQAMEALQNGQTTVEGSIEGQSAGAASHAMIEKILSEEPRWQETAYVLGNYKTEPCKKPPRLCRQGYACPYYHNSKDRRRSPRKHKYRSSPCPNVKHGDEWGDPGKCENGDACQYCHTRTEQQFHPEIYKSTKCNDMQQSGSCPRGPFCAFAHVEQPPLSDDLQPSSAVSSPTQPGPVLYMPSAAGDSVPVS

B1: chr19:44386474:44388102:-|CDS|ENSG00000267508|control|control|control (ssRNA)
RNA: GGGAGUUCUACAGUCCGACGAUCGGCAUGUGGUAAGGGCUUCAGUCGUAAUUCAUACCUCCUUGCCCAUCAGAGAGUGCAUAUAGAUGAGACACAGUACACACACUGUGAGCGUGGAAAGGACCUUCUGACUCAUCAAAGACUCAACAGAGGAUUGAGCAUCA
B2: ENSG00000198589:be:win_1001|CDS|ENSG00000198589|bound_else_gene|NA|bound_elsewhere_windowed (ssRNA)
RNA: GGGAGUUCUACAGUCCGACGAUCUCAACACUAGCGAUACCUUUGACAAAUGUUUCCUGGGCUCAUCAGAAACAGCAGAUGCUAAUAGAGUAUUCUGUGGUCAGAUGACUGCAGUUUACCUUUUCAGUGAAGCUCUAAAUGCAGCAACAGAGGAUUGAGCAUCA
B3: chr1:114568131:114568247:-|CDS|ENSG00000116752|unk|total|mutant (ssRNA)
RNA: GGGAGUUCUACAGUCCGACGAUCUUCCCGUUGGGUAUCCCUGGUCAGUAAGAAUUAUGAGAUUGAACGGACUAUUGUUCAGCCCGAAAAUGAAAUCUAUCAAAUUAAGCAGCAACAUGGAGAGGCAAACAAAGAAAACAUCCGCAACAGAGGAUUGAGCAUCA
B4: chr11:85659139:85659240:-|3pUTR|ENSG00000137504|msi1|FALSE|unique (ssRNA)
RNA: GGGAGUUCUACAGUCCGACGAUCGUCUGAUUUAGUAAAAUUUUAAAGCUAAAUAAUCUGAUGACUCUUGAAAGUUUAAUUGGUAGUAUGACAUUUAUGUUUUUUUCCCCCAGACUCACAGCCAAUACAAAGUUUUGAGACUCCCAACAGAGGAUUGAGCAUCA
B5: ENSG00000124766:be:win_2851|3pUTR|ENSG00000124766|bound_else_gene|NA|bound_elsewhere_windowed (ssRNA)
RNA: GGGAGUUCUACAGUCCGACGAUCUAAUCAGAUGCCAUUUUAUAUGUGGACGUAUUUAUACUGGCCAAACAUAUUUUUUCUUUUGUCCCUUUUUUUCUUUCCUUUCUUUUUACUUCCUUUAUUUCUUUAUUCCUUCCUUUUCCUCAACAGAGGAUUGAGCAUCA
B6: chr2:27041412:27041530:+|3pUTR|ENSG00000119777|msi1_unk|FALSE|overlapping (ssRNA)
RNA: GGGAGUUCUACAGUCCGACGAUCACUUCAAAAUGCCCAGCCUGCCCCAAAUGCCUCUAAGCCCCUCCCUGUCCCCUCCCUUGUAGUCCUACUUCUUCCAACUUUCCAUUCCCCAUCAUGCUGGGGGUCUUGGUCACAAGGCUCCAACAGAGGAUUGAGCAUCA
B7: chr7:158693335:158693439:-|CDS|ENSG00000146918|unk|total|mutant (ssRNA)
RNA: GGGAGUUCUACAGUCCGACGAUCAAGGAAACAGAAAGAAGAAUUAUGGCAAAGGCUGAAGAAUUUAUUGACAGAUGUGUUGUCCGAAAGCCCAGUGGAUGGGUGGCAGGCCGUGGAAGCCCAGGGUGAAGACAAUAUGGAAACCAACAGAGGAUUGAGCAUCA
B8: chr7:158734047:158734148:-|3pUTR|ENSG00000117868|msi1_unk|FALSE|overlapping (ssRNA)
RNA: GGGAGUUCUACAGUCCGACGAUCCUACCCGGAACACACCCUCUCACAGACGUACCAAUGUUAUUUUUAUAAUUUCAUGGAUUUAGUUAUACAUACCUUAAUAGUUUUAUAAAAUUGUUGACAUUUCAGGCAAAUUUGGCCAAUCAACAGAGGAUUGAGCAUCA
B9: chr2:165880514:165880799:-|CDS|ENSG00000123607|control|control|control (ssRNA)
RNA: GGGAGUUCUACAGUCCGACGAUCGAUGGCAUGGAAAUAUAGCAAUCGGACAAAUCCGGCAGUAGGUGAGUUUGGCAAUCACCUAGAUUUUUCACAGAAAAAUUAUGUUGUAUUUAUUAAUUUUCAUUUAAAUGCAUUUGAUUUCAACAGAGGAUUGAGCAUCA
B10: ENSG00000136451:be:win_1351|CDS|ENSG00000136451|bound_else_gene|NA|bound_elsewhere_windowed (ssRNA)
RNA: GGGAGUUCUACAGUCCGACGAUCCCAUUAUCCAUGACCUCUCCUUUAACACUCACUACCCCAGUCAACCUCCCCACCCCCGUCACUGCCCCAGUGAAUAUAGCACACCCUGUCACCAUCACAUCUCCAAUGAAUCUACCCACACAACAGAGGAUUGAGCAUCA
B11: chr12:107752058:107752159:-|CDS|ENSG00000110851|unk|FALSE|unique (ssRNA)
RNA: GGGAGUUCUACAGUCCGACGAUCUAACUCUAUAAAUGUUGAUGGUAAUACAGCAUUAUCUAUCACCAAUAACCCUUCAGCACUAGAUCCCUAUCAGUCCAAUGGAAAUGUUGGAUUAGAACCAGGCAUUGUUUCAAUAGACUCCAACAGAGGAUUGAGCAUCA
B12: chr19:38730201:38730298:+|3pUTR|ENSG00000130402|msi1_unk|FALSE|overlapping (ssRNA)
RNA: GGGAGUUCUACAGUCCGACGAUCCAGAGAAUUACUAUUUACUUUAUUAACUUACGGAUUUAUUAUAUAAAUAUAUAUUCACCUAGCAACAUAUCUCUGCCGUCUCUCCUGCUCUCAUAAUGAAGACAUAGCCGAUUCUCUGCCCAACAGAGGAUUGAGCAUCA
B13: chr3:58425360:58425463:+|3pUTR|ENSG00000168297|unk|FALSE|unique (ssRNA)
RNA: GGGAGUUCUACAGUCCGACGAUCAGACAGCUCCUAGAAACAUUCCUCUUACAGUUCAUUUCUCUAAAGCAUUUUCUGAUUCUUAGAUAACUCCAAUUUUUGCUACCUUUAUCUUAGACAUUAACACUAUAGCCCAAAGCAUAGCAACAGAGGAUUGAGCAUCA
B14: chr14:75059847:75060235:-|three_prime_utr|ENSG00000119640|control|control|control (ssRNA)
RNA: GGGAGUUCUACAGUCCGACGAUCAACCACAUUAAAAAAAUAAAAAGGAUAACUGGAAAAUCCCAAAAUAUUUGGAAACCAUAUAGCACACUUACUUCUAAAAUUGUGGUAGAAUACAUAUAACAUAGAAAUUAUUGUUCUAACCAACAGAGGAUUGAGCAUCA

What follows are binders tested against T1, UNK ZnF1-6 (called full-length) (assay: nsRBNS (natural sequence RNA bind-n-seq); RBNS binding buffer (assumed for nsRBNS): 25 mM Tris pH 7.5, 150 mM KCl, 3 mM MgCl2, 0.01% Triton X-100, 500 ug/ml BSA, 20 U/ml SUPERase-In, 4 C; UNK is unkempt and MSI1 is Musashi-1; names of the RNAs are library labels; protein concentration not given here; high values mean tight binding).
B1 was tested, and the binding signal was 0.503 enrichment R.
In the case of B2, the binding signal is reported as 0.527 enrichment R.
B3 showed a binding signal of 0.717 enrichment R.
In the case of B4, the binding signal is reported as 1.52 enrichment R.
In the case of B5, the binding signal is reported as 8 enrichment R.
Work on B6 yielded a binding signal of 1.6 enrichment R.
With B7 the binding signal was 1 enrichment R.
B8 showed a binding signal of 33.1 enrichment R.
With B9 the binding signal was 0.541 enrichment R.
For B10, the binding signal was 1.83 enrichment R.
B11 showed a binding signal of 0.391 enrichment R.
B12 was tested, and the binding signal was 20.4 enrichment R.
B13 showed a binding signal of 3.62 enrichment R.
In the case of B14, the binding signal is reported as 2.02 enrichment R.
